# Inconclusive results are not listed. Some structures have more than one record in an assay (separate samples or runs), and their calls can disagree. Active and inactive are the calls of the source. The calls were made as follows, unless noted: active = hit-call score of the fitted dose curve at least 0.9, where 1 is the maximum; inactive = score below 0.9.
# Columns and labels:
# [1] = biological target: Peroxisome proliferator-activated receptor gamma (Homo sapiens) (UniProt P37231); assay: OT_PPARg_PPARgSRC1_0480: Odyssey Thera (OT) 8-hour Protein-Complementation Assay for Peroxisome Proliferator-activated Receptor Gamma / SRC-1 Co-activator (AID 2283387; active = hit-call score of the fitted dose curve at least 0.9, where 1 is the maximum;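 also: nuclear to cytoplasmic split Venus YFP fluorescence ratio reporting PPARg SRC-1 interaction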)
# Chain of Peroxisome proliferator-activated receptor gamma (Homo sapiens) (P37231 whole entry, looked up, the tested form may be a part): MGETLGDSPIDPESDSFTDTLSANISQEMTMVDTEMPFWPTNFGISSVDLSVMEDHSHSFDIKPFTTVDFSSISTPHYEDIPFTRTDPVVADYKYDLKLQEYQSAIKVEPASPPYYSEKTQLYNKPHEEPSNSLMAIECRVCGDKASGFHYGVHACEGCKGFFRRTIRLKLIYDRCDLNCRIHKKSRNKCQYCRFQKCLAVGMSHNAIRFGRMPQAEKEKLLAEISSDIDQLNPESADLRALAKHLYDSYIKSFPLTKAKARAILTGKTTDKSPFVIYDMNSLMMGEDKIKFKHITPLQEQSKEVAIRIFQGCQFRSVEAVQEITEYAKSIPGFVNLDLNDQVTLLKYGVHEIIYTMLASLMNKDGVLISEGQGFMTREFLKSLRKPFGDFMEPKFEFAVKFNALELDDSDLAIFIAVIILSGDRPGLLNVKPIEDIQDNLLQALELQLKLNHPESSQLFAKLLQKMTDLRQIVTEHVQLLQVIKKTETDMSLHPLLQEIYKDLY
# Method in brief: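 Protein-fragment complementation in HEK293T: Venus YFP halves (residues 1-158, 159-239, mutated to IFP1/IFP2) fused to PPARg/SRC-1. 8 h exposure; N/C ratio at 488 nm; DMSO negative control.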
# [2] = CEETOX_H295R_11DCORT: CeeTox H295R High-throughput Steroidogenesis Assay for 11-Deoxycortisol (11DCORT) (AID 2283432); details: actives raise or lower the signal;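 as to AC50: human adrenal H295R cells prestimulated with 10 µM forskolin for 48 h; 11-deoxycortisol secreted into the medium measured by LC-MS/MS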
# Method in brief: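 Adrenal carcinoma line H295R, run per OECD 456 with minor changes, was forskolin-stimulated (10 uM, 48 h) before a 48 h chemical exposure at 0.1% DMSO. Secreted 11-deoxycortisol was quantified by HPLC-MS/MS.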
# [3] = CEETOX_H295R_OHPREG: CeeTox H295R High-throughput Steroidogenesis Assay for OH-Pregnenolone (OHPREG) (AID 2283434); details: actives raise or lower the signal
# Method in brief: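 H295R, 10 uM forskolin pre-stim 48 h; test chemical 48 h, 0.1% DMSO final. MTBE extraction, reverse-phase C18 HPLC-ESI+ MS/MS of medium. Gain/loss vs DMSO; viability by MTT in same wells.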
# [4] = CEETOX_H295R_OHPROG: CeeTox H295R High-throughput Steroidogenesis Assay for OH-Progesterone (OHPROG) (AID 2283435); details: actives raise or lower the signal;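 as to AC50: human adrenal H295R cells primed 48 h with 10 µM forskolin; 17alpha-hydroxyprogesterone secreted into medium measured by HPLC-MS/MS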
# Method in brief: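 Human adrenocortical H295R cells, passage 10 or lower, were treated with chemical for 48 h after forskolin priming, and hormone output in the medium was quantified by LC-MS/MS.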
# [5] = CEETOX_H295R_CORTIC: CeeTox H295R High-throughput Steroidogenesis Assay for Corticosterone (CORTIC) (AID 2283437); details: actives raise or lower the signal;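 also: corticosterone secreted into medium quantified by mass spectrometry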;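 as to AC50: human H295R adrenal cells prestimulated with forskolin before chemical exposure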
# Method in brief: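 48 h forskolin (10 uM) prestim, then 48 h chemical exposure, final DMSO 0.1%. Readout: corticosterone in medium by LC-MS/MS after MTBE extraction. Gain/loss fit vs DMSO; MTT viability in same wells.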
# [6] = CEETOX_H295R_CORTISOL: CeeTox H295R High-throughput Steroidogenesis Assay for Cortisol (AID 2283438); details: actives raise or lower the signal;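 also: cortisol secreted into medium quantified by LC-MS/MS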
# Method in brief: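 Steroidogenesis in H295R, per modified OECD 456: 48 h forskolin (10 uM), then 48 h exposure, 0.1% DMSO. Cortisol by extraction and tandem MS; viability by MTT (570/650 nm); cytotoxic chemicals diluted and re-tested.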
# [7] = CEETOX_H295R_DOC: CeeTox H295R High-throughput Steroidogenesis Assay for DOC (AID 2283439); details: actives raise or lower the signal
# Method in brief: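 H295R, fsk 10 uM ×48 h pre, cmpd ×48 h (0.1% DMSO). Media → MTBE extr. → LC-MS/MS, DOC. Bidirectional fit vs DMSO; MTT viability same wells, re-test diluted if <70%.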
# [8] = CEETOX_H295R_ESTRONE: CeeTox H295R High-throughput Steroidogenesis Assay for Estrone (AID 2283441); details: actives raise or lower the signal;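 also: estrone secreted into medium measured by LC-MS/MS after dansyl derivatization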;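 as to AC50: human adrenal H295R cells prestimulated with forskolin for two days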
# Method in brief: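 Forskolin-stimulated H295R cells are treated 48 h with chemical, and estrone in the medium is measured by LC-MS/MS. Activity is fitted in both directions relative to DMSO controls, with chemicals diluted until MTT viability reaches at least 70%.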
# [9] = CEETOX_H295R_ANDR: CeeTox H295R High-throughput Steroidogenesis Assay for Androstenedione (ANDR) (AID 2283436); details: actives raise or lower the signal;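 also: human H295R adrenal cells exposed for 48 h with androstenedione measured in medium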
# Method in brief: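 48 h chemical exposure, H295R cells, DMEM/F12 + ITS+ and Nu-Serum. Medium androstenedione: MTBE extraction, C18 reverse-phase HPLC, ESI+ MS/MS. Fit bidirectional vs DMSO; MTT viability in same wells.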
# [10] = biological target: Peroxisome proliferator-activated receptor gamma (Homo sapiens) (UniProt P37231); assay: OT_PPARg_PPARgSRC1_1440: Odyssey Thera (OT) 24-hour Protein-Complementation Assay for Peroxisome Proliferator-activated Receptor Gamma/ SRC-1 Co-activator (AID 2283388; active = hit-call score of the fitted dose curve at least 0.9, where 1 is the maximum;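 also: nuclear to cytoplasmic ratio of reconstituted Venus YFP fluorescence in fixed imaged cells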)
# Method in brief: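 Cells carrying the PPARg/SRC-1 fragment-complementation reporter receive compound for 24 hours, are fixed and counterstained with Draq5, then imaged. Increased nuclear relative to cytoplasmic YFP fluorescence above DMSO baseline indicates binding activity.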
smiles,measurement,setting,value
Cc1c(F)c(F)c(COC(=O)C2C(/C=C(\Cl)C(F)(F)F)C2(C)C)c(F)c1F (stereo not drawn),outcome,[1],inactive
same,outcome,[2],inactive
same,outcome,[3],inactive
same,outcome,[4],inactive
same,outcome,[5],inactive
same,outcome,[6],inactive
same,outcome,[7],inactive
same,outcome,[8],inactive
CCNc1nc(Cl)nc(NCC)n1,outcome,[1],inactive
same,outcome,[2],inactive
same,outcome,[3],inactive
same,outcome,[4],inactive
same,outcome,[5],inactive
same,outcome,[6],inactive
same,outcome,[7],inactive
same,AC50,[8],8.07 µM (active)
CCON=C(CC)C1=C(O)CC(c2c(C)cc(C)cc2C)CC1=O (stereo not drawn),outcome,[1],inactive
same,outcome,[2],inactive
same,outcome,[3],inactive
same,outcome,[4],inactive
same,outcome,[9],inactive
same,outcome,[5],inactive
same,outcome,[6],inactive
same,outcome,[7],inactive
CNC(=S)S,outcome,[1],inactive
same,outcome,[10],inactive
same,outcome,[2],inactive
same,outcome,[3],inactive
same,outcome,[4],inactive
same,outcome,[5],inactive
same,outcome,[6],inactive
same,outcome,[7],inactive
same,outcome,[8],inactive
CC(C)Oc1cc(-n2nc(C(C)(C)C)oc2=O)c(Cl)cc1Cl,outcome,[1],inactive
same,outcome,[10],inactive
same,outcome,[2],inactive
same,AC50,[3],0.951 µM (active)
same,outcome,[4],inactive
same,outcome,[9],inactive
same,outcome,[5],inactive
same,outcome,[6],inactive
same,outcome,[7],inactive
same,outcome,[8],inactive
COc1nc(NC(C)C)nc(NC(C)C)n1,outcome,[1],inactive
same,outcome,[2],inactive
same,outcome,[3],inactive
same,outcome,[4],inactive
same,outcome,[5],inactive
same,outcome,[6],inactive
same,outcome,[7],inactive
same,AC50,[8],3.8 µM (active)
O=C(O)c1nc(Cl)ccc1Cl,outcome,[10],inactive
C=CC1(C)OC(=O)N(c2cc(Cl)cc(Cl)c2)C1=O (stereo not drawn),outcome,[1],inactive
same,AC50,[2],25.6 µM (active)
same,outcome,[3],inactive
same,AC50,[4],22.6 µM (active)
same,outcome,[5],inactive
same,outcome,[6],inactive
same,AC50,[7],11.3 µM (active)
same,outcome,[8],inactive
CC1=C(C(=O)Nc2ccccc2)SCCO1,outcome,[1],inactive
same,outcome,[2],inactive
same,outcome,[3],inactive
same,outcome,[4],inactive
same,outcome,[9],inactive
same,outcome,[5],inactive
same,outcome,[6],inactive
same,outcome,[7],inactive
same,outcome,[8],inactive
C=CCC1=C(C)C(OC(=O)C2C(C=C(C)C)C2(C)C)CC1=O (stereo not drawn),outcome,[1],inactive
same,outcome,[2],inactive
same,outcome,[3],inactive
same,outcome,[4],inactive
same,outcome,[5],inactive
same,outcome,[6],inactive
same,outcome,[7],inactive
CCCCNC(=O)n1c(NC(=O)OC)nc2ccccc21,outcome,[1],inactive
same,outcome,[2],inactive
same,outcome,[3],inactive
same,outcome,[4],inactive
same,outcome,[9],inactive
same,outcome,[5],inactive
same,outcome,[6],inactive
same,outcome,[7],inactive
same,outcome,[8],inactive
CC1COC(Cn2cncn2)(c2ccc(Oc3ccc(Cl)cc3)cc2Cl)O1 (stereo not drawn),outcome,[1],inactive
same,outcome,[2],inactive
same,outcome,[3],inactive
same,AC50,[4],0.5 µM (active)
same,outcome,[5],inactive
same,AC50,[6],0.372 µM (active)
same,AC50,[7],0.334 µM (active)
same,outcome,[8],inactive
Cc1cc(Cl)ccc1OCC(=O)O,outcome,[1],inactive
same,outcome,[2],inactive
same,outcome,[3],inactive
same,outcome,[4],inactive
same,outcome,[9],inactive
same,outcome,[5],inactive
same,outcome,[6],inactive
same,outcome,[7],inactive
CCNc1nc(Cl)nc(NC(C)C)n1,outcome,[1],inactive
same,outcome,[2],inactive
same,outcome,[3],inactive
same,outcome,[4],inactive
same,outcome,[5],inactive
same,outcome,[6],inactive
same,outcome,[7],inactive
same,AC50,[8],1.35 µM (active)
N#CC(CCc1ccc(Cl)cc1)(Cn1cncn1)c1ccccc1 (stereo not drawn),outcome,[1],inactive
same,outcome,[2],inactive
same,outcome,[3],inactive
same,AC50,[4],0.36 µM (active)
same,outcome,[9],inactive
same,outcome,[5],inactive
same,AC50,[6],0.386 µM (active)
same,outcome,[7],inactive
same,outcome,[8],inactive
COP(=S)(OC)Oc1nc(Cl)c(Cl)cc1Cl,outcome,[1],inactive
same,outcome,[5],inactive
same,outcome,[6],inactive
same,outcome,[7],inactive
same,outcome,[8],inactive
CC(C)C1(C)N=C(c2nc3ccccc3cc2C(=O)O)NC1=O (stereo not drawn),outcome,[1],inactive
same,outcome,[10],inactive
COP(N)(=O)SC (stereo not drawn),outcome,[1],inactive
same,outcome,[10],inactive
CCCC1COC(Cn2cncn2)(c2ccc(Cl)cc2Cl)O1 (stereo not drawn),outcome,[1],inactive
same,outcome,[2],inactive
same,outcome,[3],inactive
same,outcome,[4],inactive
same,outcome,[9],inactive
same,AC50,[5],0.357 µM (active)
same,AC50,[6],0.323 µM (active)
same,outcome,[7],inactive
CCOC(=O)C(Cl)Cc1cc(-n2nc(C)n(C(F)F)c2=O)c(F)cc1Cl (stereo not drawn),outcome,[1],inactive
same,outcome,[2],inactive
same,outcome,[3],inactive
same,AC50,[4],50 µM (active)
same,outcome,[5],inactive
same,outcome,[6],inactive
same,AC50,[7],17.2 µM (active)
same,outcome,[8],inactive
Oc1ccccc1-c1ccccc1,outcome,[1],inactive
same,outcome,[3],inactive
same,AC50,[4],71.8 µM (active)
same,outcome,[4],inactive
same,AC50,[8],50 µM (active)
same,outcome,[8],inactive
CCOC(=O)CC(SP(=S)(OC)OC)C(=O)OCC (stereo not drawn),outcome,[1],inactive
same,outcome,[2],inactive
same,outcome,[3],inactive
same,AC50,[4],25.8 µM (active)
same,outcome,[9],inactive
same,outcome,[5],inactive
same,outcome,[6],inactive
same,outcome,[7],inactive
OC(c1ccc(Cl)cc1)(c1cncnc1)c1ccccc1Cl (stereo not drawn),outcome,[1],inactive
same,outcome,[10],inactive
CCOP(=S)(OCC)SCn1c(=O)oc2cc(Cl)ccc21,outcome,[1],inactive
same,outcome,[2],inactive
same,AC50,[3],5 µM (active)
same,outcome,[4],inactive
same,AC50,[5],1.14 µM (active)
same,outcome,[6],inactive
same,AC50,[7],1.36 µM (active)
same,AC50,[8],1.62 µM (active)
CCOc1cc(Oc2ccc(C(F)(F)F)cc2Cl)ccc1[N+](=O)[O-],outcome,[1],inactive
same,outcome,[10],inactive
same,outcome,[2],inactive
same,outcome,[3],inactive
same,outcome,[4],inactive
same,outcome,[5],inactive
same,outcome,[6],inactive
same,outcome,[7],inactive
same,AC50,[8],3.32 µM (active)
CON(C)C(=O)Nc1ccc(Cl)c(Cl)c1,outcome,[1],inactive
same,outcome,[2],inactive
same,outcome,[3],inactive
same,outcome,[4],inactive
same,outcome,[5],inactive
same,outcome,[6],inactive
same,outcome,[7],inactive
